Test results published in the supplement of paper PMC10849652.
Targets with a hit are over-represented here; the source holds about 7,900 in all. About 0.6% of all pairs of compound and target were hits.

Tests used:
Experiment in all cases: log2 fold change, soluble protein after heating vs DMSO (PISA); higher = thermal stabilisation; K562 cells, 10 uM, 30 min; active = over 0.2 and 3.5 SD of the protein, either way, in both replicates (recomputed)
[1] = compound: NC(=O)Nc1cc(-c2cccc(F)c2)sc1C(=O)N[C@H]1CCCNC1
Outline: (§1)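 K562 cells at 2×10^6 cells/mL were treated for 30 min with 10 μM compound, and aliquots were heated for 3 min over 48°C-58°C before pooling. Extraction used PBS with 0.5% NP-40 at 4°C, and soluble protein was the supernatant after 21,000xg for 90 min, measured by TMTpro 16plex LC-MS/MS with channel sums equalised. Thermal stability values, relative to control samples and from duplicates, are log2 fold changes.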

[2] = compound: NC(=O)c1cnc(N[C@@H]2CCCC[C@@H]2N)nc1Nc1cccc(-n2nccn2)c1
Outline: as §1

[3] = compound: NC1(c2ccc(-c3nc4ccn5c(=O)[nH]nc5c4cc3-c3ccccc3)cc2)CCC1
Outline: as §1

[4] = compound: NCC(=O)Nc1ccc(-n2nc(C(F)(F)F)cc2-c2ccc3c(ccc4ccccc43)c2)cc1
Outline: as §1

entinostat = compound: Nc1ccccc1NC(=O)c1ccc(CNC(=O)OCc2cccnc2)cc1 [entinostat]
Outline: as §1

vorinostat = compound: O=C(CCCCCCC(=O)Nc1ccccc1)NO [vorinostat]
Outline: as §1

citarinostat = compound: O=C(CCCCCCNC(=O)c1cnc(N(c2ccccc2)c2ccccc2Cl)nc1)NO [citarinostat]
Outline: as §1

silmitasertib = compound: O=C(O)c1ccc2c(c1)nc(Nc1cccc(Cl)c1)c1ccncc12 [silmitasertib]
Outline: as §1

[5] = compound: O=C1NC(=O)C(c2cnc3ccccn23)=C1c1cn2c3c(cc(F)cc13)CN(C(=O)N1CCCCC1)CC2
Outline: as §1

[6] = compound: c1cc(OCCN2CCCCC2)cc(-c2n[nH]c3ccc(-c4nnc[nH]4)cc23)c1
Outline: as §1

Measured: log2 fold change

SLC7A6OS (UniProt Q96CW6)
inactive: [1] -0.023 | [2] -0.085 | [3] -0.079 | [4] 0.042 | entinostat -0.043 | vorinostat 0.056 | citarinostat 0.098 | silmitasertib 0.06 | [5] -0.036 | [6] -0.037

SLC35F6 (UniProt Q8N357)
inactive: [1] -0.068 | [2] 0.045 | [3] -0.161 | [4] 0.005 | entinostat -0.185 | citarinostat -0.026 | silmitasertib 0.023 | [5] 0.074 | [6] 0.025

SRP72 (UniProt O76094)
inactive: [1] -0.088 | [2] -0.054 | [3] -0.082 | [4] -0.128 | entinostat 0.069 | vorinostat 0.103 | citarinostat 0.095 | silmitasertib 0.042 | [5] 0.105 | [6] -0.129

SPPL2B (UniProt Q8TCT7)
inactive: [1] 0.06 | [2] 0.009 | [3] -0.031 | [4] -0.016 | entinostat -0.052 | vorinostat -0.013 | citarinostat 0.05 | silmitasertib -0.037 | [5] 0.029 | [6] -0.025

STARD3 (UniProt Q14849)
inactive: [1] 0.014 | [2] 0.079 | [3] -0.236 | [4] -0.073 | entinostat 0.004 | vorinostat -0.021 | silmitasertib 0.053 | [5] -0.003

TBC1D10B (UniProt Q4KMP7)
Sequence of UniProt Q4KMP7 (Q4KMP7 whole entry, looked up): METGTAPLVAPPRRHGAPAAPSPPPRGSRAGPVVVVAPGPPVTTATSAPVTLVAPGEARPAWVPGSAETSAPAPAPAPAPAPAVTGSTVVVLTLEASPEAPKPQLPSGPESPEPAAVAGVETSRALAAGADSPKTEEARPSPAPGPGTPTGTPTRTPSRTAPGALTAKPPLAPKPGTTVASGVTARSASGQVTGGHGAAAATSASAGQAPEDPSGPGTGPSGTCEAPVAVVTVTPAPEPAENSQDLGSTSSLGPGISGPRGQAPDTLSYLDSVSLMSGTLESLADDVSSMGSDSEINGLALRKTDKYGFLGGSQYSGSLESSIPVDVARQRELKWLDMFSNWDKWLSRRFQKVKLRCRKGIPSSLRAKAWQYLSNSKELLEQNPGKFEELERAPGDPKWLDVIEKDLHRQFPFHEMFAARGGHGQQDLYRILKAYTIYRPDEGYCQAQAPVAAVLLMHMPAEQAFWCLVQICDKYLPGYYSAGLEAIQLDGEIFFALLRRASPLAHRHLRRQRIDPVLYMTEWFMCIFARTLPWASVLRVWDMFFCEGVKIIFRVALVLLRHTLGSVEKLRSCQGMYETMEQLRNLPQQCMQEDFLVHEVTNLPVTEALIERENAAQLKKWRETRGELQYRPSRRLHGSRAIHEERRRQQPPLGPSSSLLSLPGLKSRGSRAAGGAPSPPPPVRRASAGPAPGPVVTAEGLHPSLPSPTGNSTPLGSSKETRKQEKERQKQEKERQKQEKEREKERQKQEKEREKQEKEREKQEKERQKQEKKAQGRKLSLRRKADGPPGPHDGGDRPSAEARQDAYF
active: [6] -0.283
inactive: [1] -0.141 | [2] 0.007 | [3] 0.038 | [4] -0.027 | entinostat 0.017 | vorinostat -0.03 | citarinostat 0.039 | silmitasertib -0.009 | [5] -0.005

STXBP5 (UniProt Q5T5C0)
Sequence of UniProt Q5T5C0 (Q5T5C0 whole entry, looked up): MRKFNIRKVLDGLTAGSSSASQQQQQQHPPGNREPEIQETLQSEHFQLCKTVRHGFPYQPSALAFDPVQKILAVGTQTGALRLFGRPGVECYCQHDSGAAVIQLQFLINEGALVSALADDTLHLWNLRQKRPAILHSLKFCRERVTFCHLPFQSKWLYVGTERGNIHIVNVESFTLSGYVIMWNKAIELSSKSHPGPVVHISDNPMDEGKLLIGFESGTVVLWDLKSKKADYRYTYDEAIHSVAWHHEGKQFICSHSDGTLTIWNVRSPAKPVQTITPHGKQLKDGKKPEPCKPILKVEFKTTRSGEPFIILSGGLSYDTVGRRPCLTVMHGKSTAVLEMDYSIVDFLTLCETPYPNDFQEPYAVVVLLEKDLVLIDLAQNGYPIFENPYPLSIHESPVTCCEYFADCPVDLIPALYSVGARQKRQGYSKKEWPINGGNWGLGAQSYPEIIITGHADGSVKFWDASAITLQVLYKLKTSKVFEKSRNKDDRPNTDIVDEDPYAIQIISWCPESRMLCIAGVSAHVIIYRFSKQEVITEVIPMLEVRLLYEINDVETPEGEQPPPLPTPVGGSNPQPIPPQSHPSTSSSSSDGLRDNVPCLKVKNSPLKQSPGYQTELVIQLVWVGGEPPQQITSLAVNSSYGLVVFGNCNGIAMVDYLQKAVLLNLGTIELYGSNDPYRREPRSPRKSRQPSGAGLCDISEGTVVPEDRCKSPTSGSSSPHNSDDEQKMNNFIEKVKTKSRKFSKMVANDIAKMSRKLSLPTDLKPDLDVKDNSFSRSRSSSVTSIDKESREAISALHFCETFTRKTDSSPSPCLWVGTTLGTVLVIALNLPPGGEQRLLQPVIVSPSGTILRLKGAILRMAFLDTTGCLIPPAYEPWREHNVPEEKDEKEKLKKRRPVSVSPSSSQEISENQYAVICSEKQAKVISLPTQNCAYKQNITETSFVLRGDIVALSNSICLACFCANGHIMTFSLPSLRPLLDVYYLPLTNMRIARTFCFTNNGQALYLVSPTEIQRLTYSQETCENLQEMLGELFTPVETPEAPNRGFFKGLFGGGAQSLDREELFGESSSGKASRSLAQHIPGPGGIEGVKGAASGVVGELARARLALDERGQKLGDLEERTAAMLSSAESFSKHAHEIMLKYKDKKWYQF
inactive: [1] 0.006 | [2] -0.022 | [3] -0.145 | [4] -0.033 | entinostat -0.011 | vorinostat 0.004 | citarinostat 0.024 | silmitasertib 0.041 | [5] -0.04 | [6] -0.003

SYK (UniProt P43405)
inactive: [4] -0.029 | citarinostat -0.029 | [5] 0.075 | [6] -0.123

SUPT5H isoform 2 (UniProt O00267)
inactive: [4] -0.046

SPAG9 isoform 4 (UniProt O60271)
inactive: [1] -0.101 | [2] -0.164 | [3] -0.09 | [4] -0.199 | entinostat 0.034 | citarinostat -0.048 | silmitasertib 0.014 | [6] -0.017

TAOK2 (UniProt Q9UL54)
inactive: [3] -0.01 | vorinostat 0.081 | citarinostat 0.056 | silmitasertib -0.009 | [5] 0.184 | [6] 0.12

TCOF1 isoform 6 (UniProt Q13428)
inactive: [1] 0.281 | [3] -0.07 | [4] 0.077 | entinostat 0.23 | citarinostat 0.18 | silmitasertib 0.028 | [6] -0.042

SMARCB1 (UniProt Q12824)
inactive: [1] -0.023 | [4] -0.261 | entinostat -0.005 | vorinostat -0.158 | citarinostat -0.171 | [6] -0.103

TATDN2 (UniProt Q93075)
inactive: [1] -0.115 | [2] 0.003 | [4] -0.126 | entinostat 0.009 | vorinostat 0.004 | [5] 0.067 | [6] 0.06
active: citarinostat -0.52

TEX30 (UniProt Q5JUR7)
inactive: [2] -0.101 | [3] -0.097 | [4] -0.1 | vorinostat 0.121 | silmitasertib 0.073 | [5] -0.04

SSBP4 (UniProt U3KPY3)
inactive: [3] -0.014 | [4] 0.016 | silmitasertib 0.133

SLC9A6 isoform 3 (UniProt Q92581)
inactive: [2] 0.009 | citarinostat -0.066 | [6] 0.172

TCOF1 isoform 3 (UniProt Q13428)
inactive: [1] 0.283 | entinostat 0.008 | vorinostat 0.205 | citarinostat 0.105 | [5] 0.067 | [6] -0.146

SRFBP1 (UniProt Q8NEF9)
inactive: [1] 0.038 | [2] 0.198 | [3] 0.211 | entinostat -0.071 | vorinostat 0.009 | citarinostat 0 | silmitasertib 0.054 | [5] 0.122 | [6] 0.116

SNX2 isoform 2 (UniProt O60749)
inactive: [1] 0.043 | [2] -0.004 | [4] -0.264 | entinostat 0.088 | citarinostat 0.065 | [5] -0.183 | [6] -0.1

SPIRE1 (UniProt Q08AE8)
inactive: [2] -0.025 | [3] 0.063 | [4] -0.04 | vorinostat -0.035 | citarinostat 0.022 | silmitasertib -0.008 | [5] 0.224 | [6] 0.023

TANGO6 (UniProt Q9C0B7)
inactive: [1] -0.007 | [2] -0.002 | [3] -0.167 | entinostat 0.035 | citarinostat -0.071 | silmitasertib 0.084 | [5] 0.017 | [6] -0.089

SLC39A1 (UniProt Q9NY26)
inactive: vorinostat 0.181

SLC35B1 isoform 2 (UniProt P78383)
inactive: [1] -0.054 | [3] -0.029 | [4] -0.057 | entinostat 0.041 | citarinostat -0.052 | silmitasertib 0.261 | [5] 0.138 | [6] -0.327

SOX5 (UniProt P35711)
inactive: [1] 0.035 | [2] -0.064 | [3] -0.015 | [4] 0.03 | entinostat -0.129 | silmitasertib 0.018

SMPD4 isoform 2 (UniProt Q9NXE4)
inactive: [2] -0.1 | [3] 0.014 | [4] -0.03 | vorinostat 0.216 | silmitasertib -0.058

TM7SF3 (UniProt Q9NS93)
Sequence of UniProt Q9NS93 (Q9NS93 whole entry, looked up): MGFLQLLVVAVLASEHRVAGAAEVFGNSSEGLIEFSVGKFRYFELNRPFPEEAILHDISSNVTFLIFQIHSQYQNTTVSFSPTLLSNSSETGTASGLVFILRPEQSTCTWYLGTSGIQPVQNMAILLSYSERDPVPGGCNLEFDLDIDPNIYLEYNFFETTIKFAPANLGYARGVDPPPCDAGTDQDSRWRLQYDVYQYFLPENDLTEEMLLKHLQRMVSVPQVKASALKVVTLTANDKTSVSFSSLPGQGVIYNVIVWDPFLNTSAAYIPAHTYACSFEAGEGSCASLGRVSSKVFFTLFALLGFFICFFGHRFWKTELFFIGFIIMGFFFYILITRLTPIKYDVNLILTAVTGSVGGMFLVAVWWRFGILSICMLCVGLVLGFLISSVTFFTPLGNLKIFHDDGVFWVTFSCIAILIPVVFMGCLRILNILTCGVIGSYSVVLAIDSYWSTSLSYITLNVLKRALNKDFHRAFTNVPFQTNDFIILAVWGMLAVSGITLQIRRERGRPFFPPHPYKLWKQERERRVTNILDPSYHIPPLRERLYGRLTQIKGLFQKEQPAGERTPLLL
inactive: [1] 0.091 | [2] 0.048 | entinostat 0.076 | citarinostat 0.179 | silmitasertib 0.066 | [6] 0.084
active: [3] -0.359

SNRK (UniProt Q9NRH2)
inactive: [1] -0.19 | entinostat -0.046 | citarinostat 0.26 | [6] 0.325

TM7SF2 (UniProt O76062)
inactive: [1] 0.057 | [4] -0.276 | entinostat 0.119

SLC29A3 (UniProt Q9BZD2)
inactive: [1] -0.098 | [2] -0.124 | [3] -0.304 | [4] 0.04 | entinostat -0.022 | citarinostat -0.123 | silmitasertib 0.047 | [5] 0.142 | [6] -0.033

THAP9 (UniProt Q9H5L6)
inactive: [2] 0.021 | [3] 0.024 | silmitasertib 0.049

SSBP4 (UniProt Q9BWG4)
inactive: [1] 0.177 | [2] 0.041 | [3] -0.024 | entinostat -0.084 | vorinostat -0.107 | citarinostat 0.018 | silmitasertib -0.008 | [6] -0.093

SRCAP (UniProt Q6ZRS2)
inactive: [1] -0.079 | [3] 0.001 | [4] -0.041 | entinostat 0.077 | vorinostat -0.039 | citarinostat 0.014 | silmitasertib -0.022 | [6] 0.001

SP2 (UniProt Q02086)
inactive: [1] 0.164 | [2] -0.144 | entinostat -0.018 | citarinostat -0.063 | [6] -0.293

TC2N (UniProt Q8N9U0)
inactive: [2] 0.015 | [3] -0.067 | [4] -0.13 | silmitasertib -0.186

TBP (UniProt P20226)
inactive: [2] 0.095 | [3] 0.015 | [4] 0.033 | citarinostat 0.013 | silmitasertib 0.183 | [5] -0.025 | [6] -0.041

TENT5C (UniProt Q5VWP2)
Sequence of UniProt Q5VWP2 (Q5VWP2 whole entry, looked up): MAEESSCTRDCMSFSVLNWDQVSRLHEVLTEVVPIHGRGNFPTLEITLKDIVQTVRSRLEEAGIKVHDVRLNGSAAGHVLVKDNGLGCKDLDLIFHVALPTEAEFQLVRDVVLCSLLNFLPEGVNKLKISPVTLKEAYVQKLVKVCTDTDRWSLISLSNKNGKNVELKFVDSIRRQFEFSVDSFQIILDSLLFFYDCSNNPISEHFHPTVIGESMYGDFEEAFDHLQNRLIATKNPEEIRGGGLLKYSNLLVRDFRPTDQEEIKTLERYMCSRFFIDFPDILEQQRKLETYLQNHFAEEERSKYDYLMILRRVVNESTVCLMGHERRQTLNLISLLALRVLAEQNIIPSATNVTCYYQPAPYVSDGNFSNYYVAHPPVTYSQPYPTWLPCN
inactive: [1] -0.095 | [3] 0.006 | [4] -0.32 | entinostat 0.035 | vorinostat -0.104 | citarinostat 0.144 | silmitasertib -0.038 | [6] -0.133

SLC46A1 (UniProt Q96NT5)
Sequence of UniProt Q96NT5 (Q96NT5 whole entry, looked up): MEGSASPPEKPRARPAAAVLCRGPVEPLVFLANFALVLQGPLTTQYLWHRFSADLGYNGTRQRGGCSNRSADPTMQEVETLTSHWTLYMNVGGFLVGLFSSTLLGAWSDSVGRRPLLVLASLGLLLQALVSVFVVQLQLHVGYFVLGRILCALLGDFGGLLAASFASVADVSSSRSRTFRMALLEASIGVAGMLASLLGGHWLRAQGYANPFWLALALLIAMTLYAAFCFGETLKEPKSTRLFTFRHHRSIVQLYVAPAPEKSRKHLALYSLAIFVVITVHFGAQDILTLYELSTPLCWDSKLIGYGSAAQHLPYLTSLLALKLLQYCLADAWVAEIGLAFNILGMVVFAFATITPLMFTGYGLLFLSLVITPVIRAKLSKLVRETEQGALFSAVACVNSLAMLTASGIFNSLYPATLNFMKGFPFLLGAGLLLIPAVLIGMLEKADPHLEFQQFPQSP
inactive: [2] -0.143 | [4] 0.137 | vorinostat -0.005 | citarinostat -0.061 | [6] 0.01

SSB (UniProt E7ERC4)
inactive: [3] -0.168 | [4] -0.065 | vorinostat -0.176 | silmitasertib 0.022

SREBF1 isoform 4 (UniProt P36956)
active: [3] -0.565
inactive: citarinostat 0.095 | silmitasertib 0.01 | [5] 0.057 | [6] 0.007

SLC27A1 (UniProt Q6PCB7)
inactive: [1] 0.026 | [2] -0.012 | [3] -0.016 | [4] 0.038 | entinostat -0.013 | silmitasertib -0.039 | [5] 0.014

TBC1D2 (UniProt Q9BYX2)
Sequence of UniProt Q9BYX2 (Q9BYX2 whole entry, looked up): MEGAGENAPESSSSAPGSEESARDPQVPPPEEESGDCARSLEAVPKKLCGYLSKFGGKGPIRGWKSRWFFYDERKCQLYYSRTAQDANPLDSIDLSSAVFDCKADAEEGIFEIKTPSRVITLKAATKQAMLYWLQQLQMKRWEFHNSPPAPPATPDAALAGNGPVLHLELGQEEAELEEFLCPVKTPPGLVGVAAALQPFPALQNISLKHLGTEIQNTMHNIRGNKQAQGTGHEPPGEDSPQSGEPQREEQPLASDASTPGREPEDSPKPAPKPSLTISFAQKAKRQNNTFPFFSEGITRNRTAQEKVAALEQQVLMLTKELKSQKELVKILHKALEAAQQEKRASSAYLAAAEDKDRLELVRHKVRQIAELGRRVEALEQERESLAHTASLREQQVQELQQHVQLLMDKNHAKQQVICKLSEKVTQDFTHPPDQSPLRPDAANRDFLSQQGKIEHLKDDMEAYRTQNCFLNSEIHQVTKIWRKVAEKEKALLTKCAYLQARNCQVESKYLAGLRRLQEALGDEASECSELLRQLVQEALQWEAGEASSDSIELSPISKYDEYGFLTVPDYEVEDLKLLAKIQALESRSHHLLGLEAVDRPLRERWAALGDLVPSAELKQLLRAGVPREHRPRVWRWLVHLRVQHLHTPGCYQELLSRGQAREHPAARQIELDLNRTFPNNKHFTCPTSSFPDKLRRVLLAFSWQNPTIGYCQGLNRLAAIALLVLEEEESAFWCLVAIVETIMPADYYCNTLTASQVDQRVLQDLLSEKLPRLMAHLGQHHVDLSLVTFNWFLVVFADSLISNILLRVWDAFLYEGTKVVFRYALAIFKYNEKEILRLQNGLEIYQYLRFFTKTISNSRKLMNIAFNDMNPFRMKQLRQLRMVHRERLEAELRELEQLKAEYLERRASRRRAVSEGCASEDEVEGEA
inactive: [2] -0.078 | [3] -0.181 | vorinostat -0.022 | citarinostat -0.026 | silmitasertib 0.26 | [5] 0.058 | [6] -0.202

TAF6L (UniProt Q9Y6J9)
Sequence of UniProt Q9Y6J9 (Q9Y6J9 whole entry, looked up): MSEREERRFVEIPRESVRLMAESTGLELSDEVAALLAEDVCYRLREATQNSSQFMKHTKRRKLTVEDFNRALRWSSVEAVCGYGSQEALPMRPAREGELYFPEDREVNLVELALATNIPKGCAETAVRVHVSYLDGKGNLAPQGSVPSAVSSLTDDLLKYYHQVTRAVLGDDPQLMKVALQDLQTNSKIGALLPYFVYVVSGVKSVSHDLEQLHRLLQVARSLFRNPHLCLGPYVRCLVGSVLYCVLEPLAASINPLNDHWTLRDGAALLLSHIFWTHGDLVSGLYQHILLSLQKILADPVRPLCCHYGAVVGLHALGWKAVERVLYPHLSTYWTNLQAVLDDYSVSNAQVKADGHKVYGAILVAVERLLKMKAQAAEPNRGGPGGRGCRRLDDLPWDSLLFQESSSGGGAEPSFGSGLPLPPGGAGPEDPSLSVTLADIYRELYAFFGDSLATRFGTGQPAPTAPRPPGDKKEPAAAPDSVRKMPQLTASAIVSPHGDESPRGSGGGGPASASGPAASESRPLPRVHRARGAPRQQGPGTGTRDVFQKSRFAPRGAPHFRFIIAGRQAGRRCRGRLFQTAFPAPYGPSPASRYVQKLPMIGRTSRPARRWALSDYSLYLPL
inactive: [1] -0.038 | [2] -0.067 | [3] -0.061 | entinostat 0.033 | vorinostat 0.248 | silmitasertib 0.303

SLC8B1 (UniProt Q6J4K2)
inactive: [2] -0.078 | [4] 0.034 | vorinostat -0.031

SLC35B4 (UniProt Q969S0)
inactive: [1] -0.006 | [2] -0.052 | [3] -0.094 | [4] -0.072 | entinostat -0.002 | citarinostat -0.009 | silmitasertib -0.034 | [5] -0.069 | [6] -0.06
